aSyn UTR act – Activators working through SNCA 5'UTR binding (MLPCN); AID 1814; alpha-synuclein 5'UTR reporter, activators screen; activity score, % (tested at 7.5 µM), hits read low; actives 7.1% (n = 300,000); in the data active means activity score below about -60%
The depositor's hits bear a star. Not all results are given here.

SMILES	aSyn UTR act
Cn1cnnc1SCC(=O)Nc1ccc2nc(SCc3ccccc3)sc2c1	-142*
O=C(NCCOc1ccccc1)C1CCCCC1	-89*
O=C(Nc1ccc(NC(=O)C2CCCCC2)nc1)c1cccs1	-124*
OC1CCN(Cc2ccc(OCc3ccccc3)cc2)CC1	-70*
C/C(=N\Nc1nc2ccccc2[nH]1)c1ccccn1	87
CCOC(=O)c1c(C)oc2c1c(C(c1cccnc1)N1CCCCC1)c(O)c1ccccc12 (stereo unspecified)	-146*
COc1ccc(C(=O)Nc2ccccc2C(=O)N/N=C/c2ccco2)cc1	-79*
COC(=O)Cn1c(=NC(=O)c2ccc(Cl)s2)sc2cc(F)ccc21	-111*
O=C(/C=C/c1ccc(O)c(O)c1)OCCc1ccccc1	-131*
CCOC(=O)CN1C(=O)S/C(=C/c2cc(C)n(C)c2C)C1=O	-177*
COc1ccccc1NC(=S)Nc1ccc2cn[nH]c2c1	-101*
Nc1ccccc1NC(=O)c1ccccc1N	-139*
COc1cc(CNc2ccc3[nH]c(=O)[nH]c3c2)ccc1OCc1ccccc1F	-107*
c1ccc2c3c([nH]c2c1)-c1[nH]ncc1CC3	-117*
O=C(Nc1nc2ccccc2[nH]1)c1ccccc1O	-74*
COC(=O)c1ccc(NC(=O)C(=O)c2cccn2C)cc1	-109*
COc1ccccc1NC(=O)C(=O)N/N=C/c1cccs1	-147*
O=C(COC(=O)c1ccc2[nH]c3c(c2c1)CCCC3)Nc1ccccc1	-64*
Cc1ccc(Cl)c(OCC(=O)Nc2sc(C)c(C)c2C#N)c1	-68*
Cc1nn(-c2nnc(NC3CCCCC3)nn2)c(C)c1Br	-165*
CCOc1ccccc1C(=O)N[C@H](C(=O)Nc1nc2c(s1)CCCC2)C(C)C	-87*
O=C(C#Cc1ccccc1)Nc1cccc(F)c1	-383*
C/C(=N\NC(=O)c1cccc([N+](=O)[O-])c1)c1cccs1	-81*
CCn1c(/C=C/c2c[nH]c3ccccc23)nc2ccccc2c1=O	-176*
O=C(/C=C/c1cccc(F)c1)Nc1nccs1	-209*
SMILES	aSyn UTR act
CCc1ccc(CCC(=O)Nc2ccccc2C(=O)O)o1	-85*
C#CCN1C(=O)S/C(=C\c2ccc(N3CCOCC3)cc2C)C1=O	-150*
N#CC(c1cccc(Cl)c1)c1ccc2c(C(F)(F)F)cc(C(F)(F)F)nc2n1 (stereo unspecified)	97
CCCCCCCCC[n+]1cccc2c3ccccc3ccc21	69
CSc1nsc(NC(=O)Cc2ccccc2)n1	-85*
NC(=O)c1c(NC(=O)c2ccncc2)sc2c1CCCC2	-121*
CC(=O)N1CCc2c(sc(NC(=O)C3COc4ccccc4O3)c2C(N)=O)C1 (stereo unspecified)	-74*
CN1CCN(c2ccc(NC(=O)COc3ccccc3Cl)cc2)CC1	-65*
O=C(Nc1nc2ccsc2c(=O)s1)c1ccco1	-130*
Cc1nc2ccc(NC(=O)c3ccc(Cl)s3)cc2s1	-238*
CCOc1ccccc1-c1nn2c(Cc3ccccc3)nnc2s1	-66*
C/C(=N\O)c1sc(-c2ccccc2)nc1C	-140*
Cc1cc(C(=O)CSc2nc3ccccc3n2CCC#N)c(C)n1Cc1cccs1	-124*
CN1CCSc2ccc(C(=O)Nc3ccc(Cl)cc3)cc21	-215*
O=C(COc1ccc(Br)cc1CO)Nc1ccccc1F	-181*
COc1ccccc1-c1cc(C(=O)Nc2cccnc2)no1	55
O=c1c(Cl)c(NCCCO)cnn1-c1nc2ccccc2[nH]1	-232*
Cc1nc2c(ccc3nc(NC(=O)c4ccc5c(c4)OCCO5)sc32)s1	-117*
COc1ccccc1N1CCN(c2nc(C)nc3c2oc2ccccc23)CC1	90
COc1ccc(-c2nnc(N(C)C(=O)C3CCCO3)s2)cc1 (stereo unspecified)	-87*
COc1cc(C(C#N)N2N=C(c3ccccc3)CC2c2ccccc2)ccc1O (stereo unspecified)	-142*
O=C(NCc1cccnc1)/C(=C/c1ccc(-c2ccc(Cl)cc2)o1)S(=O)(=O)c1ccccc1	-79*
N#C/C(=C\c1ccccc1O)C(=O)Nc1cccnc1	-107*
Cc1ccccc1-n1c(C)cc(/C=N/Nc2ccc([N+](=O)[O-])cn2)c1C	-76*
CC(c1nccs1)N(C)C(=O)c1cn(Cc2cccc3ccccc23)nn1 (stereo unspecified)	-86*
SMILES	aSyn UTR act
Cc1cc(O)c(NC(=O)c2ccc(Br)o2)cc1C	-178*
O=C(CSc1nc2ccccc2[nH]1)c1ccc(Cl)s1	-113*
Cc1ccc2nc(-c3ccc(SCC(=O)Nc4ccc5c(c4)OCCO5)nc3)[nH]c2c1	-327*
CS(=O)(=O)N1N=C(c2ccc(Br)cc2)CC1c1ccc2c(c1)OCO2 (stereo unspecified)	-322*
COC1=C(Nc2ccc(C)cc2)C(=O)c2ccccc2C1=O	-156*
O=C(Nc1nnc(-c2ccccc2)s1)c1ccccc1O	-153*
COc1ccc(C(=O)Nc2ccc(OC)c(OC)c2)cc1	-98*
C(=N\Nc1ccccn1)/c1ccc(N2CCOCC2)cc1	-182*
Cc1cc(=O)oc2cc(NC(=O)C3COc4ccccc4O3)ccc12 (stereo unspecified)	-62*
Cc1nn(-c2ccccc2Cl)c(Cl)c1/C=N/Nc1nc2ccccc2s1	69
O=C(Oc1ccc(-c2ccccc2)cc1)N1CCCCC1	-169*
N/C(Cc1cccc2ccccc12)=N\OC(=O)Cc1cccs1	-117*
CCSc1nnc(NC(=O)C(C)(C)C)s1	-107*
Cc1nnc(CN(C)C(=O)c2cc(COc3ccc(F)cc3Cl)on2)o1	-100*
Cc1cc(N)n(-c2ccc3ccccc3c2)n1	-119*
COc1cc(C=O)ccc1OCCOc1ccccc1[N+](=O)[O-]	-103*
COc1ccc(-c2nnc(-c3ccccc3)o2)cc1OC	-168*
O=C(O)c1ccc(-c2nc(-c3ccccc3)cs2)cc1	-140*
O=C(Cn1sc2ccccc2c1=O)NC12CC3CC(CC(C3)C1)C2	-92*
Cc1cc2ccccn2c1C(=O)Nc1ccc(Cl)cc1	-117*
CCn1cc(C(=O)NCc2ccco2)c(=O)c2cc(S(=O)(=O)N3CC(C)CC(C)C3)ccc21 (stereo unspecified)	82
CCOc1cc(/C=C(\C#N)C(N)=O)ccc1OCc1c(C)no[n+]1[O-]	-63*
O=C(/C=C/c1ccc(F)cc1)NCc1ccco1	-75*
CC(C)CN1C(=O)c2ccc(NC(=O)c3cccs3)cc2C1=O	-129*
Cc1cccc(NC(=O)c2cc(-c3c(C)cc(C)cc3O)n[nH]2)c1	-123*
SMILES	aSyn UTR act
CC1Sc2ccc(C(=O)Nc3ccccc3OC(F)F)cc2NC1=O (stereo unspecified)	-81*
CCN(CC)CCN1C(=O)C(=O)/C(=C(/O)c2ccc(OC(C)C)cc2)C1c1cccs1 (stereo unspecified)	-122*
O=C(Nc1ccc2c(c1)OCO2)c1ccc(CN2CCOCC2)cc1	-104*
COc1ccc(Nc2c(-c3ccco3)nc3ccc(C)cn23)cc1	-89*
O=C(Nc1ccc(-c2ccc(N3CCCCC3)nn2)cc1)c1ccco1	-131*
Oc1csc(Cc2nc(-c3ccc(Br)cc3)cs2)n1	-291*
Cc1n[nH]c(=S)n1/N=C/c1ccc(OCc2ccc(Cl)cc2Cl)cc1	-82*
COc1cc(CO)ccc1OCc1ccc(Cl)nc1	-102*
CCOC(=O)Cn1cnc(-c2ccc([N+](=O)[O-])cc2)c1	-77*
Fc1cc(F)cc(NC(=S)N2CCC(c3ccccc3)C2)c1 (stereo unspecified)	-99*

Screens as filed in PubChem.
